Screening results from PubChem.
CYP2C9 activ – human CYP2C9 activators, primary screen, biochemical, luminescence; Cytochrome P450 2C9 (Homo sapiens), P11712; recombinant CYP2C9, luciferin-H conversion; stronger effect = higher value; factor 1 = untreated enzyme, 0 = blocked; activation factor at 5 µM; 96,000 tested, 1.4% active;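 active = activation factor of 2 or more for CYP2C9 at a 5 µM dose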
Target sequence (P11712 whole entry, looked up): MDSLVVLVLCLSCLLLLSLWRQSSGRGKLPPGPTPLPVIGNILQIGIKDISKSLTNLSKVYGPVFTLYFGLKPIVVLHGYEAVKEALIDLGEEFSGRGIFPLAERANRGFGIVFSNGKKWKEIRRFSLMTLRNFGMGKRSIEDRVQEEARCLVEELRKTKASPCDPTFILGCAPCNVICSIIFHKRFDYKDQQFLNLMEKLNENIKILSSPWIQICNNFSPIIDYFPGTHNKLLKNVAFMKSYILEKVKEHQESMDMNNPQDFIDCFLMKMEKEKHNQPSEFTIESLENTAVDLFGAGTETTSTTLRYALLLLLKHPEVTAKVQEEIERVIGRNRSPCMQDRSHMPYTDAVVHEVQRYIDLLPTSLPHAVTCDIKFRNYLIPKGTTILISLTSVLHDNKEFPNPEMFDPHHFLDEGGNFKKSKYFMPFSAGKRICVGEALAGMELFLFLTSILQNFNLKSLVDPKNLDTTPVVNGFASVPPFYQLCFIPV
CYP2C9 inh – blockers of cytochrome P450 2C9 activity – biochemical, luminescence, ADME assay, primary screen. inhibition, % at 5 µM. 96,000 tested, 20% active. CYP2C9 Supersomes, luciferin-H conversion;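 active = blocking of liver enzyme CYP2C9 beyond about 50% at 5 µM, limit read from the data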
MRP reversal – reversal of MRP1-mediated doxorubicin resistance, primary screen, H69AR cells, doxorubicin co-treatment; differential viability (reversal), % at 10 µM; H69AR cells + 2 uM doxorubicin, CellTiter-Glo, 72 h; 85,000 tested, 0.04% active;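 active = viability drop by adding the cancer drug above about 55%, with treated viability meeting a 40% cutoff, limit read from the data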;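 also: larger differential means the compound sensitizes cells more to doxorubicin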
CYP2C19 inhib – blockers of cytochrome P450 2C19 activity – biochemical, luminescence, ADME assay, primary screen | P33261 | CYP2C19 Supersomes, luciferin-H EGE luminescence, 30 min | inhibition, % at 5 µM | 96,000 tested, 21% active | AID 778, 2007;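 active = CYP2C19 inhibition above a set limit at 5 µM in the primary screen, cut at about 50% in these data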
MRP1 act – H69AR viability gain despite doxorubicin, primary screen, MRP-1 activator project, H69AR cells, CellTiter-Glo; viability rescue; AID 799, 2007; 140,000 tested, 0.61% active; viability increase, % at 10 µM;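 active = viability gain under doxorubicin at or above a set limit, the compound median plus 3 SD, cut at about 4.7% in these data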;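 also: MRP-1 overexpressing cells given doxorubicin 25 µM after compound pretreatment; 18-22 h compound pretreatment then 72 h with doxorubicin before readout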
CYP2C19 act – human CYP2C19 activators, primary screen, biochemical, luminescence; recombinant CYP2C19, luciferin-H EGE luminescence; stronger effect = higher value; 0 = fully inhibited enzyme, 1 = untreated enzyme; activation factor at 5 µM; 96,000 tested, under 10 active;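 active = activation factor of at least 2 at 5 µM in the primary screen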
Each line names hits and unclear results; the compound was inactive in the other large screens. Hits are enriched below; roughly 21% of the tested compounds scored in any of these assays.

COc1ccc(S(=O)(=O)CCC(=O)O)cc1	none
CCCn1c(=O)n(N)c2ccccc21	none (no result: CYP2C9 activ, CYP2C9 inh, MRP reversal, CYP2C19 inhib, CYP2C19 act)
COc1ccc(NC(=O)CSc2ccc3c4c(cccc24)C(=O)c2ccccc2-3)cc1	CYP2C9 inh 84 (no result: MRP reversal)
CC(C)c1ccccc1NC(=O)C1CN(S(=O)(=O)c2ccccc2)CCN1S(=O)(=O)c1ccccc1 (stereo unspecified)	none (no result: CYP2C9 activ, CYP2C9 inh, MRP reversal, CYP2C19 inhib, CYP2C19 act)
c1ccc(-c2cc(N3CCCCC3)ncn2)cc1	CYP2C19 inhib 87.0
Cc1ccc([N+](=O)[O-])cc1N/C=C/C(=O)c1ccco1	CYP2C9 inh 50.8 (no result: MRP reversal)
O=C(COc1ccccc1O)Nc1ccc(Cl)cc1	CYP2C9 inh 60, CYP2C19 inhib 88
Cc1sc(NC(=O)Cn2nc(C(F)(F)F)cc2C)c(C(=O)OC(C)C)c1C	CYP2C9 inh 62 (no result: MRP reversal)
O=C(CCC(=O)OCC(F)(F)C(F)F)Nc1ccc(F)cc1F	none (no result: CYP2C9 activ, CYP2C9 inh, MRP reversal, CYP2C19 inhib, CYP2C19 act)
CCOC(=O)C1=C(CSc2nc(-c3ccncc3)ccc2C#N)OC(N)=C(C#N)C1c1ccc(OC)cc1 (stereo unspecified)	CYP2C9 inh 94, CYP2C19 inhib 91
CCOc1ccc(Nc2ncnc3c2cnn3Cc2ccccc2)cc1	none
COc1cc(S(=O)(=O)N2CCN(C(=O)c3ccccc3F)CC2)c(OC)cc1NC(C)=O	none
COc1ccc(-n2cnc3cc(NS(=O)(=O)c4ccc(C)cc4)ccc32)cc1	CYP2C9 inh 98, CYP2C19 inhib 91
CCN(CC)c1ccc(NC(=O)C2CCCN(S(=O)(=O)c3cccnc3)C2)c(C)c1 (stereo unspecified)	none
COc1ccc(C)cc1N(C(=O)CNC(=O)c1ccco1)C(C(=O)NC1CCCC1)c1cccnc1 (stereo unspecified)	none
CSc1nc(-c2ccco2)nn1C(=O)c1cccs1	CYP2C9 inh 88
CS(=O)(=O)N(CC(=O)N1CCc2ccccc2C1)Cc1ccccc1	CYP2C9 inh 80.1, CYP2C19 inhib 86.3
O=C(Cc1ccccc1F)Nc1nc(-c2cccs2)cs1	CYP2C9 inh 99.1, CYP2C19 inhib 93.6
O=C(NCC(=O)N(c1ccccc1)C(C(=O)NC1CCCC1)c1ccncc1)c1ccco1 (stereo unspecified)	none (no result: CYP2C9 activ, CYP2C9 inh, CYP2C19 inhib, MRP1 act, CYP2C19 act)
C#CCn1c(=NC(=O)CSCC(=O)N2CCOCC2)sc2ccccc21	none (no result: CYP2C9 activ, CYP2C9 inh, MRP reversal, CYP2C19 inhib, CYP2C19 act)
CCN(CC)S(=O)(=O)c1ccc(Cl)c(C(=O)Oc2cccnc2)c1	none (no result: MRP reversal)
COc1ccc(C2NC(=S)N3C(c4ccc(OC)cc4)NC(=S)N23)cc1 (stereo unspecified)	CYP2C19 inhib 51 (no result: MRP reversal)
CCCCN1C(=O)C(NC(C)=O)c2ccccc21 (stereo unspecified)	none
O=c1[nH]c2cc3c(cc2cc1C(c1nnnn1Cc1ccccc1)N1CCCCCC1)OCCO3 (stereo unspecified)	none
COc1ccc(NC(=O)C(c2cc3c(cc2[N+](=O)[O-])OCO3)N(C)C)cc1 (stereo unspecified)	none (no result: CYP2C9 activ, CYP2C9 inh, MRP reversal, CYP2C19 inhib, CYP2C19 act)
CCC(=O)Nc1ccc(S(=O)(=O)c2ccc(NC(=O)CC)cc2)cc1	CYP2C9 inh 69.9
O=C1CCc2cc(S(=O)(=O)N3CCC(C(=O)NC4CCCC4)CC3)ccc2N1	CYP2C9 inh 52
CCS(=O)(=O)NCCc1csc(-c2cccnc2)n1	none (no result: MRP reversal)
CCOC(=O)c1ccc(N2C(=O)c3n[nH]c(C)c3C2c2cccnc2)cc1 (stereo unspecified)	CYP2C9 inh 68 (no result: MRP reversal)
COc1cc(CNCC(O)c2ccccc2)ccc1OCc1ccc(Cl)nc1 (stereo unspecified)	none (no result: MRP reversal)
O=[N+]([O-])c1cn(Cc2ccccc2)cn1	none (no result: CYP2C9 activ, CYP2C9 inh, MRP reversal, CYP2C19 inhib, CYP2C19 act)
COC(=O)c1c(NC(=O)CCCC(=O)O)sc2c1CCC2	none
COc1cc(Cl)c(S(=O)(=O)N2CCOCC2)cc1Cl	CYP2C9 activ 2.7
CCCn1c(SCC(=O)Nc2sc(C)c(C)c2C#N)nnc1C(C)C	CYP2C19 inhib 75.3
CCC(C)N1CCCCC1C(=O)Nc1c(C)cc(C)cc1C (stereo unspecified)	none (no result: CYP2C9 activ, CYP2C9 inh, CYP2C19 inhib, CYP2C19 act)
CC1Cc2ccccc2N1C(=O)Cc1cccs1 (stereo unspecified)	none
COc1ccc(Cl)cc1NC(=O)Nc1cccc([N+](=O)[O-])c1C	none (no result: MRP reversal)
Cc1cc2ncn(CC(O)COC3CCCCC3)c2cc1C (stereo unspecified)	CYP2C9 inh 86, CYP2C19 inhib 64
N#Cc1c(C(F)(F)F)cc(-c2cccs2)nc1SCc1cccnc1	CYP2C9 inh 75.1, CYP2C19 inhib 57.1 (no result: MRP reversal)
CCOc1ccccc1NC(=S)N1CCC(c2nc3ccccc3o2)CC1	none (no result: CYP2C9 activ, CYP2C9 inh, MRP reversal, CYP2C19 inhib, CYP2C19 act)
CCn1c(CSc2nnc(C)n2-c2ccccc2)nc2cc(S(=O)(=O)N(C)C)ccc21	CYP2C9 inh 65.8
CC(C)CCN1CN(S(=O)(=O)c2cccs2)c2nc3ccccc3nc21	none
COc1ccc(N2CCN(Cc3cc(=O)oc4cc5c(cc34)CCCC5)CC2)cc1	none
COc1ccc(-c2[nH]ncc2-c2csc(C)n2)c(O)c1	none (no result: CYP2C9 activ, CYP2C9 inh, MRP reversal, CYP2C19 inhib, CYP2C19 act)
COc1cccc(CC(NC(C)=O)C(=O)NC2CCN(c3nc(C)cc(C)c3C#N)CC2)c1 (stereo unspecified)	CYP2C19 inhib 67
Cc1ccc(C)c(Cn2nnc3c(=O)[nH]c(C4CCCN(C(=O)CC(C)C)C4)nc32)c1 (stereo unspecified)	CYP2C9 inh 79, CYP2C19 inhib 61
N#Cc1cnn(Cc2ccc(Cl)cc2)c1N	CYP2C19 inhib 54.9
COc1ccc(COC(=O)NNC(=O)c2ccccc2Cl)cc1	CYP2C19 inhib 72
O=C(NCc1ccc2c(c1)OCO2)C1CCN(c2ncccn2)CC1	none
C=CCc1c(OC(C)=O)c2ccccc2n(C)c1=O	none (no result: CYP2C9 activ, CYP2C9 inh, MRP reversal, CYP2C19 inhib, CYP2C19 act)
CCC(Sc1nc2c(c(=O)[nH]1)CCC2)C(=O)Nc1cccc(OC)c1 (stereo unspecified)	CYP2C9 inh 62.4
CCN(CC)CCCNc1nc(-c2ccccc2)nc2ccccc12	none (no result: CYP2C9 activ, CYP2C9 inh, CYP2C19 inhib, CYP2C19 act)
CC(C)(C)C1CCc2onc(C(=O)Nc3cnn(Cc4ccc(F)cc4)c3)c2C1 (stereo unspecified)	none
COc1ccc(C2C(C#N)=C(N)Oc3n[nH]c(C)c32)cc1Cn1nnc2ccccc21 (stereo unspecified)	CYP2C9 inh 68
O=C(CCC1COc2ccccc2O1)Nc1ccc(Cl)cn1 (stereo unspecified)	CYP2C19 inhib 75.0
O=C(COc1ccc(S(=O)(=O)N2CCCC2)cc1Cl)NCc1ccco1	CYP2C9 inh 85
O=C(NCc1cccs1)C1CCN(S(=O)(=O)c2cccc3nsnc23)CC1	CYP2C9 activ 2.5
Cc1sc2ncnc(NCCc3ccc(S(N)(=O)=O)cc3)c2c1C	none (no result: MRP reversal)
CCCC(C)NC(=O)c1ccc(F)cc1 (stereo unspecified)	none
COc1ccc(-n2c(CNC(=O)c3cc(OC)c(OC)c(OC)c3)n[nH]c2=S)cc1	none (no result: MRP reversal)
C#CC[N+]1(CC#Cc2ccc(C)cc2)CCCCC1	none (no result: CYP2C9 activ, CYP2C9 inh, MRP reversal, CYP2C19 inhib, CYP2C19 act)
O=C(c1ccccc1Cl)N1CCC(c2nc3c(nnn3Cc3ccco3)c(=O)[nH]2)CC1	none (no result: CYP2C9 activ, CYP2C9 inh, CYP2C19 inhib, CYP2C19 act)
CSc1nc(NCCOCCO)c2sc3nc(-c4ccco4)c4c(c3c2n1)CCC4	CYP2C9 inh 63
CC1=C(C(=O)Nc2ccccc2Cl)C(c2ccc(N(C)C)cc2)NC(=O)N1 (stereo unspecified)	none (no result: MRP reversal)
